Assay outcomes as filed in PubChem.
Pf growth 48h: P. falciparum growth inhibition at 48 hours (one generation) | Potency, µM (series often up to 28.7 µM), hits mostly inhibitors | actives 5.9% (n = 310,000) | P. falciparum luciferase growth in erythrocytes, 48 h; active = well fitted inhibition curve with a large enough effect; inconclusive = small, poorly fitted or top-dose-only effect, or another doubt; inactive = no such curve, though single readings can be large or run the other way
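A one-generation exposure of luciferase-tagged malaria parasites in RPMI 1640/Albumax erythrocyte culture, 37 C and 5% CO2. Inhibition is inferred from decreased luminescence after adding detection reagent.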
Pf growth 96h: inhibits malaria parasite growth, 96 h; AID 504834; Potency, µM (doses to about 28.7 µM), hits mostly inhibitors; P. falciparum luciferase reporter growth, 96 h; actives 6.9% (n = 320,000); active = well fitted inhibition curve with a large enough effect; inconclusive = small, poorly fitted or top-dose-only effect, or another doubt; inactive = no such curve, though single readings can be large or run the other way
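Two parasite generations (96 h, 37 C, 5% CO2) of compound exposure in infected erythrocytes (0.05% parasitemia, 2% hematocrit). Luciferase-reporter P. falciparum; decreased luminescence indicates inhibited growth, aimed at apicoplast-acting delayed death.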
NS1 inh: blocks influenza NS1 protein function. actives 0.4% (n = 270,000). Potency, µM (doses to about 46.1 µM); note: actives are rising curves; nearly all actives have a fitted effect of over 50% in size
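A cell-based growth assay was used: compounds that relieve NS1-induced slow growth of budding yeast raise OD600. Assay medium was yeast nitrogen base with ammonium sulphate and -URA supplement, pH 6.0, with 2% galactose.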
SARS PLpro yeast: inhibitors of SARS-CoV papain-like protease in yeast | S. cerevisiae expressing SARS-CoV PLpro, growth rescue | Potency, µM (series often up to 32.9 µM), hits mostly activators | actives 0.19% (n = 330,000) | AID 485353; note: nearly all actives have a fitted effect of over 55% in size
A number is an active result; i = inactive; ? = inconclusive; nt = no result shown; [ ] = another dose, or the depositor's remark. Sampled rows, rich in hits. Any-hit rate of the full collection: about 10%. Unless noted, calls come from the whole dose curve.

SMILES | Pf growth 48h | Pf growth 96h | NS1 inh | SARS PLpro yeast
CC(C)Sc1nc2ncnc(N)c2[nH]1 | i | i | nt | i
CCN(CC)S(=O)(=O)c1ccc(C(=O)Nc2ccc(OCC(=O)N3CCOCC3)cc2)cc1 | ? | 0.37µM | i | i
Cc1ccc(CNC(=O)C2CCC(CNS(=O)(=O)c3cccc4cccnc34)CC2)cc1 (stereo not drawn) | ? | 11.7µM | i | i
O=C(OCc1c(Cl)cccc1Cl)c1ccncc1 | ? | 12µM | i | i
Cc1cc(C(=O)C(C)OC(=O)c2ccc(NC(=O)CC#N)cc2)c(C)n1-c1ccc(OC(F)F)cc1 (stereo not drawn) | 5.9µM | ? | nt | i
CSCC(C)N1CCC(CCC(=O)NC2CC2)CC1 (stereo not drawn) | i | i | i | i
Cc1ccc(C2=NOC(C)(c3nnc(-c4ccc(Cl)cc4)o3)C2)cc1 (stereo not drawn) | i | i | i | i
CCC(=O)NC(c1ccccc1Cl)c1c(O)ccc2ccccc12 (stereo not drawn) | 10µM | i | i | i
COc1ccc(COC(=O)CCS(=O)(=O)c2ccc(C)cc2)cc1F | i | i | nt | i
O=C(CSc1ccccc1)Nc1ccc(C(=O)Nc2ccc(O)cc2)cc1 | i | i | nt | i
COc1ccc(C2c3cc(OC)c(OC)cc3CCN2C(=O)c2ccccc2)cc1OC (stereo not drawn) | ? | 2.1µM | i | ?
c1ccc(-c2nc(NCC3CCCO3)c3oc4ccccc4c3n2)cc1 (stereo not drawn) | nt | 14.7µM | i | i
O=C(NCC(=O)N1CCCCCCC1)c1ccc(Br)o1 | i | i | nt | i
CCOc1ccc2nc(N/C(N)=N/C(=S)Nc3ccc(C)c(C)c3)nc(C)c2c1 | 6.6µM | 6.6µM | i | i
CC1=C(C(=O)O)N2C(=O)[C@@H](NC(=O)[C@@H](N)c3ccc(O)cc3)[C@@H]2SC1 | i | i | nt | nt
COc1ccc(CCn2c(SCC(=O)Nc3cc(C)on3)nc3ccsc3c2=O)cc1OC | 8.3µM | nt | ? | i
O=C(Nc1cc(Cl)ccc1N1CCOCC1)C1=COCCO1 | i | i | nt | i
O=C(c1ccc(Br)cc1)N1CCC2(CC1)NCCc1[nH]cnc12 | i | i | i | i
O=C(Nc1ccc([N+](=O)[O-])cc1)c1cc(-c2ccccn2)nc2c(Cl)cccc12 | i | 15µM | i | i
NC(=O)CC(NC(=O)c1cccc(Br)c1)c1ccc(NCCN2CCOCC2)c([N+](=O)[O-])c1 (stereo not drawn) | i | i | i | i
CCn1nnc2cc(C(=O)NCC(c3ccccc3OC)N(C)C)ccc21 (stereo not drawn) | i | i | i | i
Cn1cc(CN2CCN(CCc3ccccc3)C(CCO)C2)cn1 (stereo not drawn) | i | i | i | i
CCN(CC)C(=O)C1CCCN(C(=O)CCn2nnnc2CN2CCOCC2)C1 (stereo not drawn) | i | i | i | i
CCOC(=O)C1C(=O)C=C(c2ccc(C)cc2)CC1c1cccc([N+](=O)[O-])c1 (stereo not drawn) | ? | 6.57µM | ? | i
CC1(C)CC(=O)C=C(c2cccc(O)c2)C1 | i | i | nt | i
SMILES | Pf growth 48h | Pf growth 96h | NS1 inh | SARS PLpro yeast
CCCCOc1ccc(C2NC(=O)NC(C)=C2C(C)=O)cc1OCC (stereo not drawn) | ? | i[5.75 µM] | i | i
COc1ccc(/C=C2/SC(=O)NC2=O)cc1 | i | 13µM | i | i
C#CCOCCOCCOCCNc1nc(N2CCN(C(=O)CCCCCCCCCCNC(=O)[C@H](CO)n3cc(CCCSC)nn3)CC2)nc(N2CCN(C(=O)CCCCCCCCCCNC(=O)[C@H](CCCCN)n3cc(CCO)nn3)CC2)n1 | nt | nt | nt | i
CCn1c2ccccc2c2cc(NC(=O)CN(C)CC(=O)Nc3ccc(N4CCOCC4)cc3)ccc21 | i[1.15 µM] | 15µM | i | i
O=C(CNC(=O)c1ccccn1)N=Nc1c(O)[nH]c2ccccc12 | ? | i | i | i
CCCCCCN(C(=O)CCCCCN1C(=O)NC(c2ccc(-c3ccccc3)cc2)C(C(=O)OCc2ccccc2)=C1C)C(C(=O)NCCCC)c1ccccc1 (stereo not drawn) | 2.6µM | 1.9µM | i | i
CCOc1ccc(NC(=S)N=Nc2c(O)[nH]c3ccccc23)cc1 | ? | 1.7µM | nt | i
CCOC(=O)C(NCc1ccc(F)cc1)(NC(=O)c1ccccc1)C(F)(F)F (stereo not drawn) | i | 10.4µM | i | i
O=C(CSc1ncnc2c1cnn2-c1ccccc1)NC1CCCC1 | i | i | nt | i
Cc1cccc(Nc2nc(N)nc(CCl)n2)c1 | ? | 9.3µM | i | i
CC(=O)N1CCN(C(=O)c2cccc(S(=O)(=O)N3CCN(c4ccccc4)CC3)c2)CC1 | ? | i | nt | i
CCC(C(=O)NC1CCCC1)N(C(=O)Cn1nnc(-c2ccc(C)o2)n1)c1cnc2ccccc2c1 (stereo not drawn) | ? | ? | i | i
Cc1ccc(C(C(=O)NC2CCCCC2)N(Cc2cccnc2)C(=O)C2COc3ccccc3O2)o1 (stereo not drawn) | 5.22µM | i | i | i
CC1CCN(C(=O)c2ccc(COc3ccccc3Cl)o2)CC1 | ? | 10µM | i | i
Cc1nc(N2CCOCC2)c2c3c(sc2n1)CCC3 | 10µM | ? | nt | i
O=C(NCCCCc1ccccc1)C12CN(Cc3ccccc3)CC1C(c1ccc([N+](=O)[O-])cc1)=NO2 (stereo not drawn) | 13µM | ? | i | i
COc1cc(/C=C2\SC(=S)NC2=O)ccc1OS(=O)(=O)c1ccccc1 | i | i | i | i
c1ccc(Cn2c(CN3CCCC3)nc3ccccc32)cc1 | ? | 9.3µM | i | i
Cc1ccc(C2C3=C(CCCC3=O)OC3=C2C(=O)CCC3)cc1 | i | i | i | i
Cc1ccc(-c2cc(C(=O)N3CCN(c4ncccn4)CC3)c3ccccc3n2)cc1 | ? | i | i | i
Cc1ccc(C)c(N2CCN(C(=O)CCS(=O)(=O)c3ccc4c(c3)CCN4C(=O)C3CC3)CC2)c1 | ? | i | i | i
O=C(NCCc1cnc[nH]1)c1ccc(-c2ccccc2)cc1 | i | i | i | i
COc1ccnc(CS(=O)c2nc3cc(C(O)(F)F)ccc3[nH]2)c1OC (stereo not drawn) | i | i | i | i
CC(C)(C)c1ccc(C2=NC(=O)C(CC(=O)O)S2)cc1 (stereo not drawn) | 2.62µM | i | i | i
CC(=O)OCC(=O)[C@@]1(OC(C)=O)[C@@H](C)C[C@H]2[C@@H]3C[C@H](F)C4=CC(=O)C=C[C@]4(C)[C@@]3(F)[C@@H](O)C[C@@]21C | ? | ? | i | i
SMILES | Pf growth 48h | Pf growth 96h | NS1 inh | SARS PLpro yeast
O=C(Nc1ccc(NC(=O)c2ccc(Cl)cc2Cl)cc1)c1ccc2c(c1)OCO2 | i | ? | i | i
CN1C(=O)CC(C(=O)Nc2ccc(F)cc2)SC1=Nc1ccc2c(c1)OCO2 (stereo not drawn) | ? | i | i | i
O=C(CSc1ccc(Cl)cc1)Nc1ccc(N2CCN(C(=O)c3ccco3)CC2)cc1 | 11.7µM | nt | i | i
COc1cccc(NC(=O)CCS(=O)(=O)c2ccc(Br)cc2)c1 | i | i | i | i
COc1cccc(C2CC(c3cccc(NS(C)(=O)=O)c3)=NN2C(=O)c2ccccc2)c1OC (stereo not drawn) | 1.9µM | ? | ? | i
O=C(NNC(=O)c1nc2ccccc2[nH]1)OCc1ccccc1 | nt | nt | nt | i
COc1ccc2[nH]c(=O)c(CN(Cc3ccccc3OC)Cc3nnnn3CC3CCCO3)cc2c1 (stereo not drawn) | ? | i | i | i
COc1ccccc1C(=O)Nc1ccc2nc3n(c(=O)c2c1)CCCC3 | ? | 0.52µM | i | i
Cn1c(SCC(=O)NCc2ccco2)nnc1-c1ccc(S(=O)(=O)N2CCOCC2)cc1 | i | 12µM | i | i
COc1ccc(CNC(=O)N2CCN(C(=O)c3ccccc3)CC2)cc1 | i | i | nt | i
CC(=O)c1ccc(Nc2cc(C)nc3c(C)cc(C)cc23)cc1 | 12µM | ? | nt | i
CCOc1ccc(/C=N/NC(=S)Nc2c(C)cccc2C)cc1 | nt | 2.6µM | i | ?
